This is part of a sample that, as a whole, favours compounds with a hit. Of some 79,000 tested, about 15% had one in any assay. Values without a mark were called inactive. Calls of active or inactive are those of the source. No stated cut-off is given here; in the data, active means growth inhibition above about 70%; inactive means the rest.
What was measured:
[1] = NCI Yeast Anticancer Drug Screen. Data for the rad52 strain (AID 147);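 further: 0% = growth of vehicle-treated control cultures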; details: S. cerevisiae rad52 mutant growth inhibition, active compounds read high
Summary of the method: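 Here a repair-compromised yeast strain receives each compound; its growth is then quantified and normalised to vehicle-only controls.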

[2] = NCI Yeast Anticancer Drug Screen. Data for the wt1 strain (AID 149);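 further: 0% = growth of vehicle-treated wt1 cultures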; details: S. cerevisiae wt1 strain (SPY 50644) growth inhibition, active compounds read high
Summary of the method: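 Yeast wt1 strain exposed to compounds; growth inhibition measured relative to vehicle-treated controls.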

[3] = NCI Yeast Anticancer Drug Screen. Data for the rad50EPP+ strain (AID 151);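 further: 0% = growth of vehicle-treated control cultures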; details: S. cerevisiae rad50 mutant strain, active compounds read high
Summary of the method: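 Read-out is yeast growth inhibition relative to vehicle; cells used were the rad50EPP+ strain.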

[4] = NCI Yeast Anticancer Drug Screen. Data for the mgt1 strain (AID 153); details: S. cerevisiae mgt1 mutant growth inhibition, active compounds read high
Summary of the method: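 Measured: inhibition of mgt1 yeast growth by compound, normalized to vehicle-treated cultures.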

[5] = NCI Yeast Anticancer Drug Screen. Data for the rad50 strain (AID 155);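 further: 0% = growth of vehicle-only cultures of the same strain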; details: S. cerevisiae rad50 strain growth inhibition, active compounds read high
Summary of the method: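 Yeast carrying a defined DNA repair defect were exposed to test compounds, and growth was compared with vehicle-treated controls to give percent inhibition.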

[6] = NCI Yeast Anticancer Drug Screen. Data for the mec2-1 strain (AID 157); details: S. cerevisiae mec2-1 strain, active compounds read high
Summary of the method: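 Using mec2-1 yeast: add compound, measure growth, express inhibition versus vehicle-treated cultures.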

[7] = NCI Yeast Anticancer Drug Screen. Data for the rad14 strain (AID 159);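 further: 0% = growth of vehicle-treated control cultures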; details: S. cerevisiae rad14 strain growth inhibition, active compounds read high
Summary of the method: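 Yeast cells carrying a defined DNA-repair defect were exposed to compounds, and growth inhibition was calculated relative to vehicle-treated control cultures.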

[8] = NCI Yeast Anticancer Drug Screen. Data for the sgs1 mgt1 strain (AID 161);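 further: 0% = growth of cultures given vehicle only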; details: S. cerevisiae sgs1 mgt1 strain, active compounds read high
Summary of the method: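 Growth of a repair-deficient yeast mutant was monitored after compound treatment and expressed as inhibition relative to vehicle-treated cultures.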

[9] = NCI Yeast Anticancer Drug Screen. Data for the CLN2oe strain (AID 163);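 further: 0% = growth of vehicle-only control cultures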; details: S. cerevisiae CLN2oe strain, active compounds read high
Summary of the method: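 Whole-cell yeast growth assay. A strain engineered for altered cell-cycle control received compound, and inhibition relative to vehicle-treated cultures was recorded.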

[10] = NCI Yeast Anticancer Drug Screen. Data for the cln2 rad14 strain (AID 165);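 further: 0% = growth equal to vehicle treated cultures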; details: S. cerevisiae cln2 rad14 strain, active compounds read high
Summary of the method: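 Yeast strain cln2 rad14, bearing defects in cell cycle control and DNA repair, serves as the test system; values reflect growth inhibition compared with vehicle.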

[11] = NCI Yeast Anticancer Drug Screen. Data for the bub3 strain (AID 167); details: S. cerevisiae bub3 mutant strain, active compounds read high
Summary of the method: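 Compounds were applied to a genetically altered yeast strain carrying a cell-cycle control defect. Growth inhibition was scored against vehicle-treated controls.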

[12] = NCI Yeast Anticancer Drug Screen. Data for the wt2 strain (AID 169);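 further: 0% = growth of vehicle-treated yeast cultures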; details: S. cerevisiae wt2 strain growth inhibition, active compounds read high
Summary of the method: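 Treated yeast vs. vehicle-treated yeast: growth inhibition determined.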

[13] = NCI Yeast Anticancer Drug Screen. Data for the mlh1 strain (AID 171);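 further: 0% = growth of vehicle-treated control cultures of the same strain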; details: S. cerevisiae mlh1 strain growth inhibition, active compounds read high
Summary of the method: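 A yeast strain with a defined genetic lesion serves as the test organism. Cultures receive compound or vehicle, and growth is measured.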

[14] = NCI Yeast Anticancer Drug Screen. Data for the sgs1 strain (AID 173);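 further: 0% = growth of vehicle-only control cultures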; details: S. cerevisiae sgs1 mutant, active compounds read high
Summary of the method: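 A genetically defined yeast mutant is incubated with the test compound, and its growth is compared to that of the same strain given vehicle.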

[15] = NCI Yeast Anticancer Drug Screen. Data for the mlh1 rad18 strain (AID 175); details: S. cerevisiae mlh1 rad18 strain growth inhibition, active compounds read high
Summary of the method: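 Steps: expose repair-defective yeast to compound; measure growth; express inhibition against vehicle-treated controls.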

[16] = NCI Yeast Anticancer Drug Screen. Data for the rad18 strain (AID 177); details: S. cerevisiae rad18 mutant growth inhibition, active compounds read high
Summary of the method: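 Measured value is growth inhibition of a yeast strain bearing a DNA repair alteration, referenced to vehicle-treated cells.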

[17] = at 5.0 µM (retest, dose inferred, filed as 0.5)
[18] = at 50.0 µM (retest, dose inferred, filed as 5.0)

Nc1ncncc1C(C1=C(O)COC1=O)C1=C(O)COC1=O
growth inhibition ([1]; at 1.2 µM): 2%
growth inhibition ([1]; at 3.7 µM): -1%
growth inhibition ([1]; at 11.0 µM): -1%
growth inhibition ([1]; at 33.0 µM): -2%
growth inhibition ([1]; at 100.0 µM): 0%
growth inhibition ([2]; at 1.2 µM): 1%
growth inhibition ([2]; at 3.7 µM): 4%
growth inhibition ([2]; at 11.0 µM): -3%
growth inhibition ([2]; at 33.0 µM): 0%
growth inhibition ([2]; at 100.0 µM): 1%
growth inhibition ([3]; at 1.2 µM): 6%
growth inhibition ([3]; at 3.7 µM): 10%
growth inhibition ([3]; at 11.0 µM): 10%
growth inhibition ([3]; at 33.0 µM): 6%
growth inhibition ([3]; at 100.0 µM): 2%
growth inhibition ([4]; at 1.2 µM): -2%
growth inhibition ([4]; at 3.7 µM): -4%
growth inhibition ([4]; at 11.0 µM): -6%
growth inhibition ([4]; at 33.0 µM): -2%
growth inhibition ([4]; at 100.0 µM): -2%
growth inhibition ([5]; at 1.2 µM): 2%
growth inhibition ([5]; at 3.7 µM): 2%
growth inhibition [5, 17]: -10%
growth inhibition ([5]; at 11.0 µM): -2%
growth inhibition ([5]; at 33.0 µM): 0%
growth inhibition [5, 18]: 15%
growth inhibition ([5]; at 50.0 µM): 8.05%
growth inhibition ([5]; at 100.0 µM): 1%
growth inhibition ([6]; at 1.2 µM): 4%
growth inhibition ([6]; at 3.7 µM): 7%
growth inhibition [6, 17]: -15%
growth inhibition ([6]; at 11.0 µM): 8%
growth inhibition ([6]; at 33.0 µM): 8%
growth inhibition [6, 18]: -16%
growth inhibition ([6]; at 50.0 µM): 5.95%
growth inhibition ([6]; at 100.0 µM): 0%
growth inhibition ([7]; at 1.2 µM): -2%
growth inhibition ([7]; at 3.7 µM): -4%
growth inhibition ([7]; at 11.0 µM): -2%
growth inhibition ([7]; at 33.0 µM): -5%
growth inhibition ([7]; at 100.0 µM): -2%
growth inhibition [8, 17]: -10%
growth inhibition [8, 18]: 13%
growth inhibition ([8]; at 50.0 µM): 8%
growth inhibition ([9]; at 1.2 µM): -7%
growth inhibition ([9]; at 3.7 µM): -16%
growth inhibition ([9]; at 11.0 µM): -6%
growth inhibition ([9]; at 33.0 µM): -8%
growth inhibition ([9]; at 100.0 µM): -8%
growth inhibition [10, 17]: -5%
growth inhibition [10, 18]: 0%
growth inhibition ([10]; at 50.0 µM): 35.1%
growth inhibition ([11]; at 1.2 µM): -2%
growth inhibition ([11]; at 3.7 µM): -1%
growth inhibition [11, 17]: 1%
growth inhibition ([11]; at 11.0 µM): -1%
growth inhibition ([11]; at 33.0 µM): -2%
growth inhibition [11, 18]: 19%
growth inhibition ([11]; at 50.0 µM): -6.55%
growth inhibition ([11]; at 100.0 µM): -8%
growth inhibition ([12]; at 1.2 µM): 1%
growth inhibition ([12]; at 3.7 µM): 1%
growth inhibition ([12]; at 11.0 µM): -1%
growth inhibition ([12]; at 33.0 µM): 0%
growth inhibition ([12]; at 100.0 µM): 1%
growth inhibition ([13]; at 1.2 µM): 4%
growth inhibition ([13]; at 3.7 µM): 1%
growth inhibition ([13]; at 11.0 µM): 3%
growth inhibition ([13]; at 33.0 µM): 3%
growth inhibition ([13]; at 100.0 µM): 0%
growth inhibition ([14]; at 1.2 µM): 3%
growth inhibition ([14]; at 3.7 µM): 3%
growth inhibition ([14]; at 11.0 µM): 3%
growth inhibition ([14]; at 33.0 µM): 2%
growth inhibition ([14]; at 100.0 µM): -1%
growth inhibition [15, 17]: 2%
growth inhibition [15, 18]: 57%
growth inhibition ([15]; at 50.0 µM): 4.8%
growth inhibition ([16]; at 1.2 µM): 1%
growth inhibition ([16]; at 3.7 µM): 0%
growth inhibition ([16]; at 11.0 µM): -1%
growth inhibition ([16]; at 33.0 µM): -3%
growth inhibition ([16]; at 100.0 µM): -4%

CCCN(CCC)CC(O)c1cc(-c2ccc(Cl)cc2)nc2c(C)c(Cl)ccc12 (stereo not drawn)
growth inhibition ([1]; at 1.2 µM): -2%
growth inhibition ([1]; at 3.7 µM): 2%
growth inhibition ([1]; at 11.0 µM): 98% (active)
growth inhibition ([1]; at 33.0 µM): 96% (active)
growth inhibition ([1]; at 100.0 µM): 93% (active)
growth inhibition ([2]; at 1.2 µM): -1%
growth inhibition ([2]; at 3.7 µM): -3%
growth inhibition ([2]; at 11.0 µM): 98% (active)
growth inhibition ([2]; at 33.0 µM): 98% (active)
growth inhibition ([2]; at 100.0 µM): 97% (active)
growth inhibition ([3]; at 1.2 µM): -2%
growth inhibition ([3]; at 3.7 µM): 1%
growth inhibition ([3]; at 11.0 µM): 85% (active)
growth inhibition ([3]; at 33.0 µM): 96% (active)
growth inhibition ([3]; at 100.0 µM): 96% (active)
growth inhibition ([4]; at 1.2 µM): -2%
growth inhibition ([4]; at 3.7 µM): -3%
growth inhibition ([4]; at 11.0 µM): 99% (active)
growth inhibition ([4]; at 33.0 µM): 98% (active)
growth inhibition ([4]; at 100.0 µM): 96% (active)
growth inhibition ([5]; at 1.2 µM): -3%
growth inhibition ([5]; at 3.7 µM): 7%
growth inhibition [5, 17]: 34%
growth inhibition ([5]; at 11.0 µM): 98% (active)
growth inhibition ([5]; at 33.0 µM): 96% (active)
growth inhibition [5, 18]: 95% (active)
growth inhibition ([5]; at 50.0 µM): 98.4% (active)
growth inhibition ([5]; at 100.0 µM): 93% (active)
growth inhibition ([6]; at 1.2 µM): -6%
growth inhibition ([6]; at 3.7 µM): -8%
growth inhibition [6, 17]: 9%
growth inhibition ([6]; at 11.0 µM): 99% (active)
growth inhibition ([6]; at 33.0 µM): 98% (active)
growth inhibition [6, 18]: 98% (active)
growth inhibition ([6]; at 50.0 µM): 98.9% (active)
growth inhibition ([6]; at 100.0 µM): 96% (active)
growth inhibition ([7]; at 1.2 µM): -2%
growth inhibition ([7]; at 3.7 µM): 13%
growth inhibition ([7]; at 11.0 µM): 99% (active)
growth inhibition ([7]; at 33.0 µM): 98% (active)
growth inhibition ([7]; at 100.0 µM): 97% (active)
growth inhibition [8, 17]: 36%
growth inhibition [8, 18]: 97% (active)
growth inhibition ([8]; at 50.0 µM): 98.5% (active)
growth inhibition ([9]; at 1.2 µM): -3%
growth inhibition ([9]; at 3.7 µM): -3%
growth inhibition ([9]; at 11.0 µM): 97% (active)
growth inhibition ([9]; at 33.0 µM): 98% (active)
growth inhibition ([9]; at 100.0 µM): 94% (active)
growth inhibition [10, 17]: 9%
growth inhibition [10, 18]: 93% (active)
growth inhibition ([10]; at 50.0 µM): 97.6% (active)
growth inhibition ([11]; at 1.2 µM): -5%
growth inhibition ([11]; at 3.7 µM): -6%
growth inhibition [11, 17]: 6%
growth inhibition ([11]; at 11.0 µM): 99% (active)
growth inhibition ([11]; at 33.0 µM): 97% (active)
growth inhibition [11, 18]: 96% (active)
growth inhibition ([11]; at 50.0 µM): 97.4% (active)
growth inhibition ([11]; at 100.0 µM): 94% (active)
